High-throughput results (PubChem BioAssay)
GDH-TPI counter – counter-screen for M. tuberculosis FBA inhibitors: GDH-TPI coupled enzymes | GDH-TPI coupled enzyme counterscreen, NADH absorbance | hit rate 1.2% among 360,000 | inhibition, % at 4.8 µM | AID 588335; in the data active = inhibition above about 30%;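 also: 0% = DMSO wells and 100% = wells lacking the enzyme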
FBA Mtb inh – inhibitors of M. tuberculosis fructose-bisphosphate aldolase. hit rate 2.3% among 360,000. P9WQA3. purified M. tuberculosis FBA, fluorescence read-out. inhibition, % at 1 µM; in the data active = inhibition above about 27%;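 also: 0% = vehicle and 100% = reference inhibitor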
Target sequence (P9WQA3 whole entry, looked up): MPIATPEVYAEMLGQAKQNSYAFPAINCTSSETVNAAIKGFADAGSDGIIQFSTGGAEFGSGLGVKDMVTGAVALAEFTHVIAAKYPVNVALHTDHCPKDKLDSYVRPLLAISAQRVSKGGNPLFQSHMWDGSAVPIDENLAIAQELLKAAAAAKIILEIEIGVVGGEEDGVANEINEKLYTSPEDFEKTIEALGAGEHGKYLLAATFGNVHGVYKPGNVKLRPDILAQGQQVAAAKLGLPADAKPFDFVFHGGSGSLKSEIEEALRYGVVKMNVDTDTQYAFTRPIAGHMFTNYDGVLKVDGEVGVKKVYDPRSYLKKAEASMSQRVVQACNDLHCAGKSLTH
FadD28 FP inh – blocks FadD28 binding to the bisubstrate probe | AID 588549 | fluorescence polarization | inhibition, % at 12.5 µM | hit rate 0.22% among 360,000; in the data active = inhibition above about 8.5%, passing the limit was not always enough
Rv3671c inh – inhibitors of M. tuberculosis serine protease Rv3671c; inhibition, % at 5.96 µM; hit rate 0.048% among 320,000; AID 2606; in the data active = inhibition above about 38%;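 also: extracellular domain of Rv3671c used as enzyme; 0% = enzyme with DMSO and 100% = no enzyme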
BioA inh – BioA (M. tuberculosis) enzyme inhibition | purified M. tuberculosis BioA enzyme, plate reader | inhibition, % at 9.99 µM | hit rate 0.096% among 360,000; in the data active = inhibition above about 40%
Active calls of the source: *; ? = inconclusive; · = not tested or not shown; + = active, no number. Compounds with a hit are over-represented: about 3% of the library has one in this group of screens.

SMILES	GDH-TPI counter	FBA Mtb inh	FadD28 FP inh	Rv3671c inh	BioA inh
Cc1ccccc1N(CC(=O)N/N=C/c1ccc(N(C)C)cc1)C(=O)c1ccccc1	40*	10	-1	-12	·
CCc1nnc(NS(=O)(=O)c2ccc(NC(=O)c3ccccc3)cc2)s1	-11	8	-1	-5	0
O=C(N/N=C/c1ccc(OC(=O)c2ccccc2)cc1)c1cccnc1	0	+	-1	-5	1
CC(=O)NS(=O)(=O)c1ccc(NC(=O)c2cc(-c3ccc(C)cc3)nc3ccccc23)cc1	11	-2	-4	-11	2
COc1ccc(C(CNC(=O)CNC(=O)c2ccccc2Cl)N2CCCC2)cc1 (stereo unspecified)	8	0	-4	-1	-2
COC(=O)c1cc2c(-c3ccccc3)cc3ccccn3c-2c1C(=O)OC	35*	-4	-1	0	0
O=c1[nH]c2cc3c(cc2cc1CN(CCO)S(=O)(=O)c1ccccc1)OCCO3	37*	26	0	-12	-2
Cc1c(C)c2ccc(OCC(=O)N3CCC[C@@H]3C(=O)O)c(C)c2oc1=O	8	129*	-2	14	0
Cc1cccc(C2=NN(c3ccc(Br)cc3)[C@@H](C(=O)N3CCOC3=O)[C@@H]2c2ccccc2)c1	17	28*	1	·	-1
CC(/C=C1\SC(=S)N(NS(=O)(=O)c2ccc(C)cc2)C1=O)=C\c1ccccc1	15	-1	11*	-1	-2
CNC(=O)C[C@@H]1CC[C@H]2[C@@H](COc3ccc(NC(=O)c4ccc5c(c4)OCO5)cc3C(=O)N2C)O1	·	·	·	·	-2
Cc1cc(C)cc(-n2c(N)c(C(=O)Nc3c(C)n(C)n(-c4ccccc4)c3=O)c3nc4ccccc4nc32)c1	5	0	-4	-6	0
O=C(N/N=C/c1ccc(N2CCOCC2)cc1)c1ccncc1	26	-1	0	-8	-3
O=C(N/N=C/c1ccc[nH]1)c1cccnc1	45*	0	-3	3	9
O=S(=O)(c1cccs1)N1CCCCN2[C@@H](CO)[C@H](c3ccc(C4=CCCC4)cc3)[C@@H]2C1	·	·	·	·	-3
Cc1ccc(S(=O)(=O)Nc2cc3c(cc2N2CCOCC2)n(C)c(=O)c(=O)n3C)cc1	32*	3	0	2	-1
O=C(O)c1ccccc1N1C(=O)c2cccc3cccc(c23)C1=O	12	-1	-1	-2	0
O=C(N/N=C/c1cccc([N+](=O)[O-])c1)c1ccc2nc[nH]c2c1	10	1	-1	5	6
COc1ccc(S(=O)(=O)Nc2cccc3c2O[C@H](CN(C)C(=O)Nc2cccc4ccccc24)[C@@H](C)CN([C@H](C)CO)C3=O)cc1	·	·	·	·	1
Cc1ccc(S(=O)(=O)Nc2ccc(O)c3ccccc23)c(C)c1	-3	2	55*	·	-1
Nc1cccc(C#Cc2ccc3c(=O)c4ccccc4oc3c2)c1	11	5	-4	-6	-1
Cc1ccc(CNc2oc(C)nc2C#N)cc1	5	2	-4	8	4
Cc1cc(OCC(=O)N[C@@H](Cc2ccccc2)C(=O)O)c2c3c(c(=O)oc2c1)CCC3	24	137*	-3	-6	0
Cc1ccc(S(=O)(=O)NCCC(=O)Oc2ccc3ccc(=O)oc3c2)cc1	6	+	-4	-5	0
CCCNC(=O)N1[C@@H]2CN(C(=O)C3CC3)c3ccccc3[C@@H]2[C@@H]1CO	·	·	·	·	-3
SMILES	GDH-TPI counter	FBA Mtb inh	FadD28 FP inh	Rv3671c inh	BioA inh
CNC(=O)c1ccc(-c2ccc(OC)cc2)s1	26	+	-2	3	-1
Cc1nc(C)c(-c2csc(Nc3ccc(O)c(C(=O)O)c3)n2)s1	-2	4	17*	·	3
O=C(NCc1ccccc1)c1ccc(-c2cn[nH]c2)c2ccoc12	10	32*	-4	·	0
CCOc1cc(/C=N\NC(=O)c2ccc(C)nc2)cc([N+](=O)[O-])c1O	49*	-10	-1	11	2
O=C(NCC[C@H]1CC[C@H](NS(=O)(=O)c2cccc(F)c2)[C@@H](CO)O1)C1CCOCC1	·	·	·	·	-1
O=C(Nc1ccc2c(c1)OCO2)N[C@H]1CC[C@@H](CCNC(=O)C2CCC2)O[C@H]1CO	·	·	·	·	-1
C[C@@H]1CN([C@H](C)CO)C(=O)c2cc(NC(=O)Cc3ccccc3)ccc2O[C@H]1CN(C)C(=O)NC1CCCCC1	·	·	·	·	-1
COc1cccc(CNC(=O)C[C@@H]2C=C[C@@H](NC(=O)C3CC3)[C@@H](CO)O2)c1	·	·	·	·	-4
CCC(C)n1c(NC(=O)c2ccccc2)c(C#N)c2nc3ccccc3nc21 (stereo unspecified)	16	18	3	-33	-1
C[C@H]1CN([C@@H](C)CO)S(=O)(=O)c2ccc(C#CC(C)(C)O)cc2O[C@@H]1CN(C)C	·	·	·	·	-1
CC(=O)Nc1ccc2c(c1)C(=O)N(C)[C@@H]1CC[C@@H](CC(=O)NC3CCCCC3)O[C@H]1CO2	·	·	·	·	0
CCOc1ccc(-c2cncc3nccn23)cc1	6	+	-3	·	1
COc1ccc(CN(C)C[C@@H]2Oc3c(NC(=O)c4ccc(-c5nccs5)cc4)cccc3C(=O)N([C@H](C)CO)C[C@H]2C)cc1	·	·	·	·	-2
COc1ccc(-c2[nH]c(-c3ccc(C(=O)O)cc3)nc2-c2ccccc2)cc1	11	+	?	5	4
C[C@@H]1CCCCO[C@H](CN(C)C(=O)CCC(F)(F)F)[C@H](C)CN([C@H](C)CO)C(=O)c2cc(NC(=O)CCC(F)(F)F)ccc2O1	·	·	·	·	0
CCC(NC(=O)c1ccc([N+](=O)[O-])cc1[N+](=O)[O-])c1ccccc1 (stereo unspecified)	3	2	-1	6	1
N#Cc1cnn2ccc(-c3ccc4c(c3)CCC4)nc12	13	141*	0	11	-3
N#Cc1ccc(/C=N/NC(=S)Nc2ccc(S(=O)(=O)N3CCOCC3)cc2)cc1	40*	0	0	-13	-1
C[C@H]1CN([C@@H](C)CO)C(=O)Cc2cc(NC(=O)CCCN(C)C)ccc2O[C@@H]1CN(C)C(=O)NC1CCCCC1	·	·	·	·	4
O=c1[nH]cccc1-c1nc2ccccc2n1Cc1ccccc1F	5	122*	-2	7	·
CCCOC(=O)c1ccc(-c2ccc(C=O)o2)cc1	36*	5	-2	-15	-1
O=C(Nc1ccccc1)N1C[C@@H]2[C@H](c3ccccc31)[C@@H](CO)N2Cc1ccccc1	·	·	·	·	2
COc1ccc(CN(C)C[C@@H]2Oc3ccc(NC(=O)C4CC4)cc3C(=O)N([C@H](C)CO)C[C@H]2C)cc1	·	·	·	·	-6
COCCNC(=O)C[C@H]1C[C@H]2c3cc(NC(=O)Nc4ccccc4)ccc3O[C@H]2[C@@H](CO)O1	·	·	·	·	0
Cc1ccc2cc(S(=O)(=O)NCCC(=O)O)ccc2c1	6	0	-2	-15	0
O=C1/C(=C/c2ccccc2)CN(C(=O)CCN2CCOCC2)C/C1=C\c1ccccc1	37*	3	-2	·	·
C[C@@H]1CN([C@@H](C)CO)C(=O)c2cc(NS(=O)(=O)c3ccc(Cl)cc3)ccc2O[C@H]1CN(C)S(=O)(=O)c1ccc(F)cc1	·	·	·	·	1
